Screening results from PubChem.
KB-V1 MDR tox: kills drug-selected multidrug resistant KB-V1 cells; Potency, µM (doses to about 46.1 µM), actives largely listed as cytotoxic; KB-V1 MDR cells viability, CellTiter-Glo, 72 h; AID 1347076; 3.4% of 400,000 active; also: nearly all actives have a fitted effect of over 60% in size
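KB-V1 MDR subline cells in DMEM (phenol-red free, 10% FBS) exposed to compounds in qHTS concentration series for 72 h at 37 degrees C. Viability read by CellTiter-Glo luminescence; concentration-effect curves fitted after normalization and correction.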
HT1080 IDH1KD tx: HT-1080 IDH1 knockdown cell toxicity (counter line); 2% of 360,000 active; Potency, µM (top dose mostly 46.1 µM), without a hit: top-dose activity, negative = toxicity, usual class: cytotoxic; HT-1080 IDH1 knockdown viability, ATP luminescence, 48 h;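 also: 0% = DMSO wells and -100% = cell-free medium wells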
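IDH1KD HT-1080 cells, 750/well, RPMI + 5% FBS; compound pinned after 2 h settling; 48 h, 37 °C; CellTiter-Glo luminescence; % activity normalised to DMSO and no-cell wells; curves fitted, classed by r2 and efficacy.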
HT1080-NT tox: kills 2HG-producing HT-1080-NT fibrosarcoma cells | 1.6% of 360,000 active | HT-1080-NT fibrosarcoma viability, CellTiter-Glo ATP luminescence, 48 h | AID 686970 | Potency, µM (top dose mostly 46.1 µM), for inactives: at the top dose activity, negative = less viability, actives largely listed as cytotoxic;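 also: NT is the 2HG producing partner of a matched IDH1 knockdown line; 0% = DMSO-treated cells and -100% = media-only wells without cells; nearly all actives have a fitted effect of over 55% in size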
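A 48-hour cytotoxicity screen used HT-1080-NT cells plated 2 hours before compound delivery. ATP-based CellTiter-Glo luminescence measured viability, normalized to DMSO and no-cell controls.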
DT40 TDP1 no CPT: qHTS for Inhibitors of human tyrosyl-DNA phosphodiesterase 1 (TDP1): qHTS in cells in absence of CPT; DT40 Tdp1-/- hTDP1 cells, no CPT, ATP luminescence, 48 h; Potency, µM (series often up to 46.2 µM), for the others: top-dose activity change, negative = growth inhibition, usual class: inhibitors; 15% of 420,000 active; also: nearly all actives have a fitted effect of over 55% in size
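Chicken DT40 Tdp1-/- cells complemented with human TDP1, screened without camptothecin (DMSO vehicle only), 400 cells/well. Compounds pin-transferred, cells incubated at 37 °C for at least 48 hr. Growth read as ATP-dependent luminescence (CellTiter-Glo, 30 min at RT).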
KB-3-1 cytotox: kills parental KB-3-1 adenocarcinoma cells. 1.4% of 400,000 active. KB-3-1 viability, CellTiter-Glo ATP luminescence, 72 h. Potency, µM (doses to about 46.1 µM), hits mostly cytotoxic; also: nearly all actives have a fitted effect of over 60% in size
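Cytotoxicity measured as CellTiter-Glo luminescence after 72 h at 37 C. Compound titrations were pinned onto drug-naive KB-3-1 parental adenocarcinoma cells grown in DMEM with 10% FBS, and normalized data fitted to concentration-response curves.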
TDP1 cell CPT: DT40-hTDP1 cell growth loss with CPT; chicken DT40 Tdp1-/-;hTDP1 cells + 20 nM CPT, ATP luminescence, 48 h; Potency, µM (top dose mostly 46.2 µM), for inactives: at the top dose activity change, negative = growth inhibition, actives largely listed as inhibitors; 12% of 420,000 active; AID 686979; also: nearly all actives have a fitted effect of over 55% in size
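Cell growth measured by CellTiter-Glo luminescence after a minimum 48 h, 37 C compound exposure with 20 nM CPT in Tdp1-knockout DT40 cells stably expressing hTDP1, seeded 400/well; qHTS titration format.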
Starred values were filed as active, the others as inactive; i = inactive; ? = inconclusive; . = no result shown; ! = a repeat was not active. Rows were chosen to be rich in hits. Some 19% of all compounds tested hit in one or more screens of this group. Calls follow the shape of the dose curve; as a rule, active = well fitted curve in the direction sought with a large enough effect; inconclusive = small, poorly fitted or top-dose-only effect, or another doubt; inactive = no such curve, though single readings can be large; an effect the other way counts as inactive or inconclusive. Unless noted, % is scaled to controls: 0 for no effect and ±100 for the full control effect; potency is read from the fitted curve at half-maximal effect.

SMILES	KB-V1 MDR tox	HT1080 IDH1KD tx	HT1080-NT tox	DT40 TDP1 no CPT	KB-3-1 cytotox	TDP1 cell CPT
CC1CCN(CC(=O)Nc2ccc(S(=O)(=O)N3CCC(C)CC3)cc2)CC1	?	-7.5%	-13.0%	?	?	?
O=C(Nc1ccc(Cl)cc1)c1ccc(S(=O)(=O)N2CCOCC2)cc1	i	-6.8%	3.5%	?	i	?
Cc1cc(OCCn2cc(C(=O)c3cccs3)c3ccccc32)ccc1Cl	i	.	.	16.4µM*	i	16.4µM*
O=C(c1ccc2c(c1)N(Cc1ccccc1)C(=O)c1ccccc1S2(=O)=O)N1CCc2ccccc21	.	.	.	3.26µM*	.	4.11µM*
Cc1ccc(-c2nc3ccc(Cl)cn3c2Cc2ccccc2C(F)(F)F)cc1	i	-22.9%	?	?	i	-26.0%
Cc1cc2c(cc1S(=O)(=O)N(C)C1CCCCC1)OCC(=O)N2	i	0.3%	8.3%	23.1µM*	i	?
N#CC1(C#N)COC23CCCCC2C1(C#N)C(=N)O3 (stereo not drawn)	?	-13.3%	-3.6%	5.8µM*	?	5.8µM*
CC(=O)C(Cl)C(=O)Nc1ccccc1 (stereo not drawn)	i	?	?	4.11µM*	20.6µM*	2.59µM*
COC(=O)C1=C(C)N(c2ccc(OC)cc2)C(C)=C(C(=O)OC)C1c1ccccc1	?	-9.7%	?	20.6µM*	i	?
C[C@H]1CN([C@@H](C)CO)C(=O)CCCn2nncc2CO[C@H]1CN(C)S(=O)(=O)c1ccc(-n2cccn2)cc1	i	4.5%	6.2%	-10.3%	i	12.3%
C=CCc1cc(Cl)ccc1OCCCn1ccnc1	?	-0.7%	7.8%	20.6µM*	i	?
Cc1ccccc1CNC(=O)/C=C\C(=O)O	i	11.5%	15.9%	16.5%	i	2.7%
COc1ccc(N(C(=O)C(C)C)S(=O)(=O)c2cccs2)cc1	i	?	-27.9%	?	i	-26.1%
COc1ccc(C2(CNC(=O)c3cc(OC)c(OC)c(OC)c3)CCCC2)cc1OC	i	-21.6%	-23.4%	?	i	?
CC(=O)c1ccc(NC(=O)c2cnn(-c3cccc(F)c3)c2-n2cccc2)cc1	i	.	.	23.1µM*	i	?
CCC(NC(=O)CCc1nnc(-c2cc(C)on2)o1)C12CC3CC(CC(C3)C1)C2 (stereo not drawn)	.	-4.7%	-1.0%	16.4µM*	.	20.6µM*
CC(C)(C)NC(=O)C(c1ccco1)N(C(=O)c1csnn1)c1ccccc1 (stereo not drawn)	14.6µM*	9.0%	-2.7%	-18.6%	i	-11.6%
COc1ccc(-c2cc([C@H]3[C@@H]4C=CCC[C@@]4(C)C(=O)N3Cc3ccccc3)ccc2F)cc1OC	?	?	?	?	?	25.9µM*
COc1cc(/C=C/C(=O)OCC(=O)Nc2ccc3c(c2)OCCO3)ccc1O	i	?	-29.3%	16.4µM*	i	?
O=C(Nc1cccc(Cl)c1)C1CCN(C(=O)c2cccs2)CC1	i	1.6%	-24.5%	-9.9%	i	-0.4%
Cc1cccc(C(=O)N[C@H](C(=O)Nc2nc(C)cs2)C(C)C)c1	i	10.1%	3.6%	7.31µM*	i	8.2µM*
CCOc1ccc(C(=O)c2cn(CC(=O)Nc3ccc4c(c3)OCO4)c3ccc(OCC)cc3c2=O)cc1	i	.	.	3.26µM*	i	?
COc1ccc(C(=O)Nc2ccccc2C(=O)OCc2cc(=O)n3nc(C4CC4)sc3n2)cc1	i	.	.	-2.6%	i	8.4%
COc1ccc2nc(-c3ccccc3)cc(C(=O)N3CCC3)c2c1	i	-8.5%	-0.6%	16.4µM*	i	23.1µM*
COc1ccc(-c2csc3ncnc(N4CCN(S(=O)(=O)c5ccc(C)c(C)c5)CC4)c23)cc1	i	-21.4%	-19.1%	18.4µM*	?	?
SMILES	KB-V1 MDR tox	HT1080 IDH1KD tx	HT1080-NT tox	DT40 TDP1 no CPT	KB-3-1 cytotox	TDP1 cell CPT
COc1cc(/C=C/C(=O)OCC(=O)Nc2ccc3c(c2)OCO3)ccc1O	i	-0.1%	3.5%	-25.9%	i	?
O=C(N/N=C\c1c(O)ccc2ccccc12)c1cncc(Br)c1	?	1.03µM*	?	0.82µM*	2.91µM*	1.64µM*
CC(=O)c1ccc(N2CCN(C(=O)c3cc4c(s3)CCCC4)CC2)cc1	i	-6.8%	-14.3%	?	?	23.1µM*
O=C(COc1ccc(Cl)cc1Cl)Nc1ccc(-c2ccc(N3CCOCC3)nn2)cc1	i	-10.1%	-11.6%	?	i	-9.4%
O=S(=O)(c1ccc(NCCOc2ccccc2)nc1)N1CCCC1	20.6µM*	8.4%	11.5%	-13.8%	i	-7.9%
COc1cccc(Cn2c(=O)c(-c3cccs3)nc3cnc(OCc4ccccc4)nc32)c1	.	.	.	17.7%	.	-2.2%
Cc1ccc(O)c(C(=O)/C=C/c2ccc3c(c2)OCCO3)c1	i	-13.5%	-19.0%	16.4µM*	i	16.4µM*
CCCN(CCC)S(=O)(=O)c1ccc(C(=O)OCCN2C(=O)c3cccc4c(N5CCOCC5)ccc(c34)C2=O)cc1	14.6µM*	19.9%	11.5%	?	i	?
COc1cccc(NC(=O)c2cccs2)c1	i	-0.8%	-3.1%	0.9%	i	-17.3%
C/C(CC(=O)Nc1cc(C)ccn1)=N\NC(=O)c1ccncc1	?	13.5%	13.4%	-2.6%	i	3.1%
Cc1ccc(CNC(=O)c2cnc(N3CCCCC3)c3ccccc23)cc1	i	.	.	16.4µM*	i	?
Cc1nc(SCC(=O)Nc2ccc(S(=O)(=O)N3CCOCC3)cc2)c2c(C)c(C)sc2n1	i	?	-8.8%	?	5.8µM*	25.9µM*
C=CC(=O)Nc1ccc(CN2C(=O)N(c3c(Cl)c(OC)cc(OC)c3Cl)Cc3cnc(NCCCCN(CC)CC)nc32)cc1	i	14.6µM*	23.1µM*	13µM*	11.6µM*	11.6µM*
Cc1ccc(C(=O)Nc2cccc([N+](=O)[O-])c2)cc1S(=O)(=O)Nc1cccc(C(=O)O)c1	i	-11.7%	-6.8%	?	i	?
Cc1ccc(SCCNC(=O)c2ccc(C)c(S(=O)(=O)Nc3ccccc3C)c2)cc1	?	?	?	22.4µM*	i	?
Cc1cnc(N2CCC(C(N)=O)CC2)nc1-c1cccc(N(C)C)c1	i	.	.	.	i	.
